Source: PubChem BioAssay (Tox21)
Records with an inconclusive call do not appear. The source made the active and inactive calls. Unless noted, the call rests on the fitted dose curve.

How the values were obtained:
[1] = target: Gonadotropin-releasing hormone receptor (Homo sapiens) (UniProt P30968); assay: Human gonadotropin-releasing hormone receptor (GnRHR) small molecule agonists, calcium flux assay in GnRHR-HEK293 cells (AID 1920063); further: nearly all actives have a fitted effect of over 35% in size
Sequence of Gonadotropin-releasing hormone receptor (Homo sapiens) (P30968 whole entry, looked up): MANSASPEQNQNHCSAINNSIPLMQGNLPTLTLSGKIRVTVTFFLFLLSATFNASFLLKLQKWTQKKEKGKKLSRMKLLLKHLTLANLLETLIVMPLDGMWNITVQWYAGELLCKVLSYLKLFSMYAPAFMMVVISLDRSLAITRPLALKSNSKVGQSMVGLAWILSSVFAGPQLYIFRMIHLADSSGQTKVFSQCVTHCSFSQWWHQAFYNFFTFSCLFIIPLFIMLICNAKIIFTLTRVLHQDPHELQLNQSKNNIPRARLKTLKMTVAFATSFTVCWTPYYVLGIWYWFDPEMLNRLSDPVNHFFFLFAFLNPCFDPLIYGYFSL
In short: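 Agonist mode: compounds at 15 concentrations, in triplicate, went onto calcium dye-loaded GnRHR-HEK293 cells. Intracellular calcium was then followed as 480/540 nm fluorescence at 1 s intervals over 3 min.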

[2] = target: KiSS-1 receptor (Homo sapiens) (UniProt Q969F8); assay: Human kisspeptin (KISS1R) small molecule agonists, calcium flux assay in KISS1R-HEK293 cells (AID 1920064; active means well fitted activation curve with a large enough effect in the repeat runs)
Sequence of KiSS-1 receptor (Homo sapiens) (Q969F8 whole entry, looked up): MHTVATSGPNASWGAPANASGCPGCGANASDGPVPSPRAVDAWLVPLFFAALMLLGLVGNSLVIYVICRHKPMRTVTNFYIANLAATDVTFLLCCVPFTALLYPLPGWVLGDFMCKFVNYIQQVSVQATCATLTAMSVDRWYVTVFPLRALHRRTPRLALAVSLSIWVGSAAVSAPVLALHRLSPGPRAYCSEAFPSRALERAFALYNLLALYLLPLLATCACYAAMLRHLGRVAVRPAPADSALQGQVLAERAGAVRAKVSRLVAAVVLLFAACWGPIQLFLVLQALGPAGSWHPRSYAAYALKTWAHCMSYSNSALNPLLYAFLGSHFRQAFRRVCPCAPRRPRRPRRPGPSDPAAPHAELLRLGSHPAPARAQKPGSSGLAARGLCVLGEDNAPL
In short: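 Agonist mode: intracellular calcium rise tracked at 1 s intervals over 3 min (480/540 nm) immediately after compound addition to dye-loaded KISS1R-HEK293 stable cells. Each compound tested at 15 concentrations in triplicate.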

[3] = G protein-coupled receptor (GPCR) small molecule agonists, calcium flux assay: HEK293 wild type cell line counter screen (AID 1920065)
In short: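 Calcium flux counter screen: compound added in agonist mode at 15 concentrations in triplicate to dye-loaded parental HEK293 cells. Fluorescence (480/540) read kinetically for 3 min; ATP served as positive control.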

[4] = p53 small molecule agonists, cell-based qHTS assay with human liver microsomes (AID 1963577)
In short: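 p53RE-bla cells, 4,000/well, compound added after 5 h, with human liver microsomes 0.5 mg/mL and NADPH 0.5 mg/mL final; 16 h at 37 C, then LiveBLAzer 2 h RT, fluorescence.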

[5] = p53 small molecule agonists, cell-based qHTS assay with rat liver microsomes (AID 1963578)
In short: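 p53RE-bla cells, 4,000/well, pre-incubated 5 h, then given compounds plus rat liver microsomes (0.5 mg/mL final) and NADPH (0.5 mg/mL final). Incubation 16 h at 37 C; beta-lactamase reporter read by LiveBLAzer fluorescence after 2 h at room temperature.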

[6] = p53 small molecule agonists, cell-based qHTS assay with human liver microsomes: qHTS cell viability counter screen (AID 1963579); further: nearly all actives have a fitted effect of over 45% in size
In short: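 p53RE-bla cells, 4,000/well, dosed 5 hours after plating, with human liver microsomes (0.5 mg/mL final) plus NADPH (0.5 mg/mL final), 16 hours at 37 C. Viability read as CellTiter-Glo luminescence after 30 min at room temperature.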

[7] = p53 small molecule agonists, cell-based qHTS assay with rat liver microsomes: qHTS cell viability counter screen (AID 1963580); further: nearly all actives have a fitted effect of over 45% in size
In short: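 Rat liver microsome (0.5 mg/mL final) and NADPH (0.5 mg/mL final) co-incubation with compounds for 16 h at 37 C on HCT-116 p53RE-bla cells; cytotoxicity taken from intracellular ATP luminescence.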

[8] = p53 small molecule agonists, cell-based qHTS assay: qHTS cell viability counter screen (AID 1963581); further: nearly all actives have a fitted effect of over 45% in size
In short: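 Counter screen read by CellTiter-Glo luminescence (ATP content, 30 min at room temperature), run in the same wells as the beta-lactamase reporter read. HCT-116 p53RE-bla cells saw compounds for 16 h at 37 C.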

[9] = target: 5-hydroxytryptamine receptor 2A (Homo sapiens) (UniProt P28223); assay: 5-hydroxytryptamine receptor 2A (HTR2A) small molecule agonists, cell-based qHTS assay (AID 1963587); further: nearly all actives have a fitted effect of over 30% in size
Sequence of 5-hydroxytryptamine receptor 2A (Homo sapiens) (P28223 whole entry, looked up): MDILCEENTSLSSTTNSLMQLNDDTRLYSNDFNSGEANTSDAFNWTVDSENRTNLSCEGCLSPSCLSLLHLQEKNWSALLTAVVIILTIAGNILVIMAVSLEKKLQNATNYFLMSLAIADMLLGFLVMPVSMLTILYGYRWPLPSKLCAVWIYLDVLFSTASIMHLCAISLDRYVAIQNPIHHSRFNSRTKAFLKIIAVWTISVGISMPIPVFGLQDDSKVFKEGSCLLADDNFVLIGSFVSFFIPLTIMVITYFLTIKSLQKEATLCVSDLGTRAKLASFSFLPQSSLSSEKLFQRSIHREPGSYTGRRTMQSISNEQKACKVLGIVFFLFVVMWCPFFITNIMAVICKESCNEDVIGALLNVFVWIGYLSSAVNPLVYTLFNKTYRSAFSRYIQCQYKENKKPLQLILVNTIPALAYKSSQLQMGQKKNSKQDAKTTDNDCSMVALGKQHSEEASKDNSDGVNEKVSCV
In short: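 Kinetic calcium-flux fluorescence (2 min, 1 sec intervals) after compound addition in agonist mode. HTR2A-CHO cells were cultured 18 h, then dye-loaded 1 h at 37 C.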

[10] = target: Muscarinic acetylcholine receptor M1 (Homo sapiens) (UniProt P11229); assay: Cholinergic receptor muscarinic 1 (CHRM1) small molecule antagonists, cell-based qHTS assay (AID 1963588); further: nearly all actives have a fitted effect of over 40% in size; further: potency means the concentration at half of the fitted maximal effect
Sequence of Muscarinic acetylcholine receptor M1 (Homo sapiens) (P11229 whole entry, looked up): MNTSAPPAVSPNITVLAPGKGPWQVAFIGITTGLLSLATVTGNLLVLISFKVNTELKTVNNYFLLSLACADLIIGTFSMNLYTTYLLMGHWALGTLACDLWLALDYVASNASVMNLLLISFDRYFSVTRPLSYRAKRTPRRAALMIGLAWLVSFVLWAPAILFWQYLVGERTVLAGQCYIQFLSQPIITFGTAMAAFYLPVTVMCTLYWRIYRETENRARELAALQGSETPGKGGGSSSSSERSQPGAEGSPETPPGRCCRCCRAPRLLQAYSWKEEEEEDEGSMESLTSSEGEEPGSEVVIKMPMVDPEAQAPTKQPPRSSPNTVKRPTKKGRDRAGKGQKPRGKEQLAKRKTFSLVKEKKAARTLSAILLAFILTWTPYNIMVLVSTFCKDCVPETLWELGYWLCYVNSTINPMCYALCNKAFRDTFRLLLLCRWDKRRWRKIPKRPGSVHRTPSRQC
In short: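 Compounds were tested at 15 concentrations in three independent runs. Dye-loaded CHRM1-CHO cells were exposed 5 min at room temperature before stimulation by acetylcholine added at 50nM. Intracellular calcium was read kinetically on FDSS for 3 min.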

[11] = target: Muscarinic acetylcholine receptor M1 (Homo sapiens) (UniProt P11229); assay: Cholinergic receptor muscarinic 1 (CHRM1) small molecule agonists, cell-based qHTS assay (AID 1963589); further: nearly all actives have a fitted effect of over 35% in size
In short: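 Agonist-mode calcium-flux screen: compounds at 15 concentrations, three independent runs, were pin-transferred onto dye-loaded human CHRM1-CHO cells. Fluorescence was then recorded kinetically every second over minutes.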

[12] = cAMP Responsive Elements (CRE) small molecule antagonists, cell-based qHTS assay (AID 1963591; active means well fitted inhibition curve with a large enough effect in the signal ratio in the repeat runs, not every such curve was filed as active; the % refers to the signal ratio)
In short: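 Antagonist mode: compounds are added alongside the adenylyl cyclase activator NKH477 (0.25 uM final) to CRE-bla HEK293T cells for 3 h. LiveBLAzer FRET substrate, 2 h at room temperature, reports bla expression.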

[13] = target: Beta-2 adrenergic receptor (Homo sapiens) (UniProt P07550); assay: Adrenergic beta2 receptor (ADRB2) small molecule antagonists, cell-based qHTS assay (AID 1963592); further: series mostly up to about 92 µM; nearly all actives have a fitted effect of over 50% in size
Sequence of Beta-2 adrenergic receptor (Homo sapiens) (P07550 whole entry, looked up): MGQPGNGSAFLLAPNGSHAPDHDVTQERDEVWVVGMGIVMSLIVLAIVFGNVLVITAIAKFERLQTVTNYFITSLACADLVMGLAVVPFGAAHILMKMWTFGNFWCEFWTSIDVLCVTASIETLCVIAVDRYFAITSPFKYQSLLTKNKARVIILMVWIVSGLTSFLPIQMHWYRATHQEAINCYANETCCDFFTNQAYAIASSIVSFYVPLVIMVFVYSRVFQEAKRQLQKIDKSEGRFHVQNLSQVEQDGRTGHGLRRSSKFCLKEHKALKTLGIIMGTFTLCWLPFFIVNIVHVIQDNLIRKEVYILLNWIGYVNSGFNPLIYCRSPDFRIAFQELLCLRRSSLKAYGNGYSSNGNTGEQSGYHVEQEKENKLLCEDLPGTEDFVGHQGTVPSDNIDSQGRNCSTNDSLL
In short: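 Assay format: CHO-ADRB2 cells, 18-20hr seeding at 37C/5% CO2, then compound plus 1nM isoproterenol agonist mix for 0.5hr RT. Homogeneous time-resolved fluorescence cAMP detection after 1hr, expressed as 665/615 nm ratio.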

[14] = target: D(2) dopamine receptor (Homo sapiens) (UniProt P14416); assay: Dopamine D2 receptor (DRD2) small molecule agonists, cell-based qHTS assay (AID 1963594); further: nearly all actives have a fitted effect of over 35% in size; further: potency means the concentration at half of the fitted maximal effect
Sequence of D(2) dopamine receptor (Homo sapiens) (P14416 whole entry, looked up): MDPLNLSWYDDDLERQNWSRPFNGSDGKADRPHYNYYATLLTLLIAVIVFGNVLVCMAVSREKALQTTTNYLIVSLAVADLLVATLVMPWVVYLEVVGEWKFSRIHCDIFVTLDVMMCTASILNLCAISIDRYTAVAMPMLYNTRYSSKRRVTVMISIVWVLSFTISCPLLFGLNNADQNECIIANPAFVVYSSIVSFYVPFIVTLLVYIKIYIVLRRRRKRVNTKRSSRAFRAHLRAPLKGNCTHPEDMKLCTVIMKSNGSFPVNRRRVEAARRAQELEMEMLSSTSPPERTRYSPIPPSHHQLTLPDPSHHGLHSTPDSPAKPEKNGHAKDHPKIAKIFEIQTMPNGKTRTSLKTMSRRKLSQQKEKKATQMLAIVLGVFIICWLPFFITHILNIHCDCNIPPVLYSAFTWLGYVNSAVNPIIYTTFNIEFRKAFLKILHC
In short: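 cAMP accumulation in DRD2-HEK293 cells measured by HTRF after 1 h detection; compounds added 10 min before NKH477 (200nM […]) forskolin-analogue stimulation, 30 min at room temperature, with Ro20-1724 present at 0.1 mM final.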

[15] = target: D(2) dopamine receptor (Homo sapiens) (UniProt P14416); assay: Dopamine D2 receptor (DRD2) small molecule antagonists, cell-based qHTS assay (AID 1963595; active means well fitted inhibition curve with a large enough effect in the signal ratio in the repeat runs, with a control signal flat; the % refers to the signal ratio; further: potency means the concentration at half of the fitted maximal effect)
In short: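 HEK293 cells stably expressing DRD2, preincubated with 0.1 mM Ro20-1724 and compounds 10 min, were stimulated with 200 nM NKH477 plus 12 nM quinpirole for 30 min at room temperature; cAMP measured by HTRF (665/620 nm).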

[16] = p53 small molecule agonists, cell-based qHTS assay (AID 1963582; active means well fitted activation curve with a large enough effect in the signal ratio in the repeat runs, not every such curve was filed as active; the % refers to the signal ratio)
In short: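 Read-out is beta-lactamase FRET fluorescence after 2 h at room temperature with LiveBLAzer B/G substrate. p53 response element-bla cells were treated 16 h at 37 C with compounds in DMSO, added 5 h after seeding.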

[17] = target: 5-hydroxytryptamine receptor 2A (Homo sapiens) (UniProt P28223); assay: 5-hydroxytryptamine receptor 2A (HTR2A) small molecule antagonists, cell-based qHTS assay (AID 1963586); further: nearly all actives have a fitted effect of over 45% in size; further: potency means the concentration at half of the fitted maximal effect
In short: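 CHO cells stably expressing human HTR2A were plated for 18 h at 37 C, then loaded with calcium dye for 1 h. Compounds were preincubated 5 min at room temperature before DOI (4 nM solution) was added. Kinetic fluorescence was read for 3 min.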

[18] = cAMP Responsive Elements (CRE) small molecule agonists, cell-based qHTS assay (AID 1963590); further: potency means the concentration at half of the fitted maximal effect
In short: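 Agonist mode: compound added to CRE-bla HEK 293T cells (2,000/well, 18 h after plating) for 3 h at 37 C/5% CO2. Reporter activity detected via FRET beta-lactamase substrate, 2 h room-temperature loading.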

[19] = target: Beta-2 adrenergic receptor (Homo sapiens) (UniProt P07550); assay: Adrenergic beta2 receptor (ADRB2) small molecule agonists, cell-based qHTS assay (AID 1963593);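 further: CHO cells stably overexpressing human ADRB2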
In short: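 CHO cells stably over-expressing ADRB2 were plated overnight at 37C, then dosed with compounds plus a stimulation mix containing 100uM IBMX and 25uM Ro-20-1724 for 0.5hr at room temperature. cAMP was measured by HTRF competition, 1hr.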
On the % scale 0 is the no-effect control and ±100 the full control effect.

C(=C(c1ccccc1)c1ccccc1)c1ccccc1
inactive: Potency [1] | Potency [2] | Potency [3] | Potency [4] | Potency [5] | Potency [6] | Potency [7] | Potency [8] | Potency [9] | Potency [10] | Potency [11] | Potency [12] | Potency [13] | Potency [14] | Potency [15]

CC(=O)Nc1ccc(S(=O)(=O)Nc2ccc([N+](=O)[O-])cc2)cc1
inactive: Potency [1] | Potency [2] | Potency [3] | Potency [4] | Potency [5] | Potency [6] | Potency [7] | Potency [8] | Potency [16] | Potency [17] | Potency [9] | Potency [10] | Potency [11] | Potency [18] | Potency [12] | Potency [13] | Potency [19] | Potency [14] | Potency [15]

COc1cc(C)nc(-n2nc(C)cc2OC)n1
inactive: Potency [1] | Potency [2] | Potency [3] | Potency [4] | Potency [5] | Potency [7] | Potency [8] | Potency [16] | Potency [17] | Potency [9] | Potency [10] | Potency [11] | Potency [18] | Potency [12] | Potency [13] | Potency [15]

COc1cc2c(cc1OC)-c1cc(=Nc3c(C)cc(C)cc3C)n(C)c(=O)n1CC2
active: Potency [18] 4.22 µM | Potency [15] 15 µM
inactive: Potency [1] | Potency [2] | Potency [3] | Potency [4] | Potency [5] | Potency [7] | Potency [8] | Potency [16] | Potency [17] | Potency [9] | Potency [11] | Potency [14]

O=C(O)CN(CCN(CC(=O)O)CC(=O)O)CC(=O)O
inactive: activity change [1] 0.111% [at 2.04 µM, hits give high values] | activation [2] -1.01% [at 2.72 µM] | activation [3] 0.597% [at 2.04 µM] | activation [4] -9.46% [at 2.33 µM] | activation [5] -7.74% [at 2.33 µM] | activity change, negative = cytotoxicity [6] -15.2% [at 2.33 µM] | activity change, negative = cytotoxicity [8] 1.99% [at 2.33 µM] | activation [16] -4.53% [at 2.33 µM] | activity, negative = inhibition [17] -0.852% [at 2.12 µM] | activity, negative = inhibition [10] 37.7% [at 2.17 µM] | activation [11] -0.34% [at 2.72 µM] | activation [18] 0.14% [at 3.27 µM] | activity change, negative = inhibition [12] 1.65% [at 3.27 µM] | activity change, negative = inhibition [13] 4.71% [at 3.27 µM] | activation [19] 11.4% [at 3.27 µM] | activation [14] 2.74% [at 3.27 µM] | activity change, negative = inhibition [15] 8.25% [at 3.28 µM]

c1ccc(OCc2ccc(CCCN3CCOCC3)cc2)cc1
active: Potency [17] 20.5 µM | Potency [10] 2.05 µM
inactive: Potency [1] | Potency [2] | Potency [3] | Potency [4] | Potency [5] | Potency [6] | Potency [7] | Potency [8] | Potency [9] | Potency [11] | Potency [18] | Potency [13] | Potency [14] | Potency [15]

N#C/C(=C1/SC[C@@H](c2ccc(Cl)cc2Cl)S1)n1ccnc1
active: Potency [14] 26.6 µM
inactive: Potency [1] | Potency [2] | Potency [3] | Potency [4] | Potency [5] | Potency [6] | Potency [7] | Potency [8] | Potency [17] | Potency [9] | Potency [10] | Potency [11] | Potency [13] | Potency [19] | Potency [15]
